HEK293 cAMP cs = qHTS Assay for Agonists of the Thyroid Stimulating Hormone Receptor: Activators of Intracellular cAMP Concentrations in Parental HEK 293 | parental HEK293 CNG cAMP sensor, membrane potential fluorescence | Potency, µM (top dose mostly 57.1 µM), for inactives: at the highest dose activation, actives largely listed as activators | 73,000 compounds, 2.5% hits; note: % of control where 0% means no effect; nearly all actives have a fitted effect of over 55% in size
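Parental HEK 293 cells stably expressing a modified CNG channel (no TSHR) report cAMP rise as membrane depolarization. Membrane potential dye with 100 uM RO 20-1724 was loaded for 60 min at room temperature, then compound added for 30 min; fluorescence read at 590 nm.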
Caspase-1 inhib = qHTS Assay for Allosteric/Competitive Inhibitors of Caspase-1; Caspase-1 enzyme, Ac-WEHD-AFC fluorogenic rate; Potency, µM (top dose mostly 57.5 µM), without a hit: at the top dose activity change, negative = inhibition, hits mostly inhibitors; 75,000 compounds, 0.03% hits; AID 900, 2007;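 note: plate controls were vehicle for no effect and no substrate for full effect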
Target sequence (P29466 120-297 limits assumed): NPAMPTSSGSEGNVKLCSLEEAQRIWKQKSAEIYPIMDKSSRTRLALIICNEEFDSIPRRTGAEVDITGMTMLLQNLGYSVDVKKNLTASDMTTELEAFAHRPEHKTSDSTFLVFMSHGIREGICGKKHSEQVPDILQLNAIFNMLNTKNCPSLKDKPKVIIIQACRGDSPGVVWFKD
Target sequence (P29466 317-404 limits assumed): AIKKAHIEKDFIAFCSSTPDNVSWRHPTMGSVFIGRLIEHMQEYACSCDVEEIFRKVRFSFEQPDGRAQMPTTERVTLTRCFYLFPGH
Casp7 inh = qHTS Assay for Allosteric/Competitive Inhibitors of Caspase-7; P55210; recombinant caspase-7, Ac-DEVD-AFC fluorescence rate; Potency, µM (series often up to 57.5 µM), without a hit: top-dose activity change, negative = inhibition, hits mostly inhibitors; 75,000 compounds, 0.02% hits; AID 889, 2007; active = well fitted inhibition curve with a large enough effect in the main read-out, with a control signal flat, not every such curve was filed as active; inconclusive = small, poorly fitted or top-dose-only effect, or a change in a side signal; note: % of control where 0% means no effect
Target sequence (P55210 24-198 limits assumed): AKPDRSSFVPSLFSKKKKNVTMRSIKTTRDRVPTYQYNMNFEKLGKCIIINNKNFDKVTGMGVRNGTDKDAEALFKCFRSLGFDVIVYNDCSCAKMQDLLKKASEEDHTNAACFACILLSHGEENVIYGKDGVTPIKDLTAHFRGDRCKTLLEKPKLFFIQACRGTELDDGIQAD
Target sequence (P55210 207-303 limits assumed): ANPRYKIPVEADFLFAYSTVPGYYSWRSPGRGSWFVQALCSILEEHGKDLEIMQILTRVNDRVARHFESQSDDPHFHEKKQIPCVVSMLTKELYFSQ
TSHR agonist = qHTS Assay for Agonists of the Thyroid Stimulating Hormone Receptor; Thyrotropin receptor (Homo sapiens), P16473; HEK293-CNG-TSHR cells (CNG channel as cAMP sensor), membrane potential dye, cAMP; Potency, µM (series often up to 57.1 µM), inactives show at the top dose activation, usual class: activators; 73,000 compounds, 0.48% hits; active = well fitted activation curve with a large enough effect in the main read-out, with a control signal flat, not every such curve was filed as active; inconclusive = small, poorly fitted or top-dose-only effect, or a change in a side signal; inactive = no such curve, though single readings can be large or run the other way; % of control where 0% means no effect;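 note: the control signal comes from parental cells without the receptor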
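HEK 293 cells stably expressing TSHR and a modified CNG channel, with CNG-only parental cells as counterscreen, were preloaded 60 min at room temperature with membrane potential dye containing 100 uM RO 20-1724. Compound exposure was 30 min, and depolarization was read as fluorescence at 590 nm.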
* = called active by the depositor; ? = inconclusive; . = no result shown; [ ] = remark or other dose. Most compounds without a hit are left out; they make up all but 2.6% or so of the library. Unless noted, calls come from the whole dose curve; as a rule, active = well fitted curve in the direction sought with a large enough effect; inconclusive = small, poorly fitted or top-dose-only effect, or another doubt; inactive = no such curve, though single readings can be large; an effect the other way counts as inactive or inconclusive. Potency is the fitted concentration of half-maximal effect.

SMILES | HEK293 cAMP cs | Caspase-1 inhib | Casp7 inh | TSHR agonist
CCC1Oc2ccc(C)cc2N(CC(=O)N(Cc2cccnc2)Cc2ccc(C)o2)C1=O (stereo not given) | ? | -1.6% | 1.4% | ?
COc1ccccc1-c1cc(C(=O)Nc2cc(C)n(Cc3ccc(Cl)cc3)n2)no1 | 3.16µM* | 0.8% | -0.1% | ?
CC1CCC(C(=O)O)NC1c1cccc(N2CCCC2=O)c1 (stereo not given) | -3.3%[11.4 µM] | -1.5%[11.5 µM] | 1.3%[11.5 µM] | -7.5%[11.4 µM]
COC(=O)c1cccc(NC(=O)CSc2nnc(COc3ccccc3)n2C)c1 | 12.3% | 1.5% | 0.4% | 2.6%
CCCC[C@@H]1C[C@H]1C(NC(=O)c1cccnc1)c1ccc(Cl)cc1 (stereo not given in full) | 25.1µM* | -3.7% | -3.5% | ?
COc1ccc(C2(C)NC(=O)N(Cc3cc(Cl)cc4c3OCOC4)C2=O)cc1OC (stereo not given) | 15.8µM* | -0.3% | -1.6% | ?
Cc1ccc(Cn2cccc(NC(=O)c3ccco3)c2=O)cc1 | 15.8µM* | -0.5% | -3.3% | ?
COC(=O)[C@H](Cc1ccccc1)NC(=O)[C@H]1C[C@@H]1[C@H](NC(=O)OCc1ccccc1)c1ccccc1 | 15.8µM* | -3.2% | -2.7% | ?
CC(=O)NCCNc1ncnc2ccc(-c3ccccc3C(F)(F)F)cc12 | ? | -0.5% | -3.3% | ?
N#Cc1ccccc1-c1ccc2ncnc(NCc3cccs3)c2c1 | 15.8µM* | -4.1% | -4.8% | ?
c1cc(CSSCc2ccncc2)ccn1 | 10.1%[11.4 µM] | -2.0%[11.5 µM] | -0.2%[11.5 µM] | 17.1%[11.4 µM]
Cc1ccc(N(CC(=O)N2CC(=O)Nc3ccccc32)S(=O)(=O)c2ccc3c(c2)OCCO3)cc1 | 10.1% | -4.4% | -0.4% | 7.94µM*
CS(=O)(=O)Nc1cccc(-c2nc(N3CCOCC3)c3ccccc3n2)c1 | 10.8% | 1.4% | 0.5% | .
CCOc1ccccc1NC(=O)c1ccccc1-c1nc(-c2ccccc2)no1 | 15.8µM* | -1.5% | -2.1% | ?
CC(C)CC(c1nnnn1Cc1ccco1)N1CCN(C2CCCC2)CC1 (stereo not given) | 3.16µM* | -1.3% | 0.7% | ?
Cc1nc2cnc(Oc3cccc(Cl)c3)nc2n(CCC#N)c1=O | ? | -1.3% | 0.1% | ?
CCCCCCC(=O)N1CCC(c2nc3c(nnn3Cc3ccccc3Cl)c(=O)[nH]2)CC1 | ? | -4.4% | 12.6µM* | ?
Cc1ccc(-c2nc(C(=O)NC3CCCCCC3)no2)cc1 | 20µM* | 1.2% | -4.3% | ?
COCC(=O)N1CCC2(CC1)CN(C(c1ccccc1)c1ccccc1)C2 | 15.4% | -2.6% | 0.8% | 7.4%
O=C(CN1CCN(Cc2ccccc2)C1=O)NCc1ccc(Cl)cc1 | 5.1% | 1.2% | 0.0% | -0.1%
CNc1ncnc2ccc(-c3ccccc3C#N)cc12 | -8.2% | -0.2% | -1.8% | 6.1%
CN(Cc1cc(Br)cc(Br)c1N)C1CCCCC1 | . | 0.6% | -1.0% | .
N#Cc1nc(COc2ccc(Cl)cc2)oc1NCc1ccc2c(c1)OCO2 | 10µM* | -10.4% | -6.6% | ?
CCOC(=O)c1ccc(Oc2cc(C)nc(SC)n2)cc1 | 3.16µM* | -1.7% | -0.6% | ?
COC(=O)c1ccc(OC)c(CSc2nnc(COc3ccc(Cl)cc3)o2)c1 | ? | 1.9% | -1.0% | ?
SMILES | HEK293 cAMP cs | Caspase-1 inhib | Casp7 inh | TSHR agonist
CCOc1ccccc1CN1C(=O)NC(C)(c2ccccc2)C1=O (stereo not given) | 23.4% | 1.0% | 2.2% | .
CSCC[C@H](NC(=O)CCn1nnc2ccccc2c1=O)C(=O)O | 3.5% | 0.7% | -1.2% | 1.3%
CN1C(=O)Cn2c1nc1ccccc12 | 20µM* | -1.2% | 2.3% | ?
CC1CCC2[C@](C)(CO)C(O)CC[C@]2(C)C12CCC(CO)(CCO)O2 (stereo not given in full) | . | 1.5% | 1.9% | .
Cc1cc(C(=O)Nc2cc(C)n(Cc3ccc(Cl)cc3)n2)no1 | 30.9% | -2.1% | 0.0% | 12.8%
CCCn1c(=O)c2ccccc2n2c(SCc3c(C(=O)OCC)oc4ccccc34)nnc12 | 15.8µM* | -0.7% | 0.2% | ?
CC(C)(C)NC(=O)CSc1ncnc2c1nnn2Cc1ccccc1Cl | ? | 0.1% | -2.4% | ?
CN(Cc1ccco1)c1ncnc2ccc(-c3ccccc3Cl)cc12 | ? | -7.2% | -9.5% | ?
COCCn1c(SCc2ccc(C(=O)OC)o2)nc2cc(Cl)ccc2c1=O | 20µM* | -3.0% | -3.7% | ?
Fc1ccc(CNc2nc(-c3ccco3)cc(C(F)(F)F)n2)cc1 | ? | -9.6% | -13.2% | ?
CCCCOc1ccccc1NC(=O)c1ccco1 | 15.8µM* | -1.5% | 0.7% | ?
COC(=O)[C@@H]1C[C@H]1[C@@H](NC(=O)c1cc(C)on1)c1ccccc1 | 14.6% | -1.2% | -0.6% | 7.2%
CCNc1nc(CC)nc2c1oc1ccccc12 | 6.7% | -0.2% | -2.2% | 11.1%
Cn1c(CSc2ccccc2)c(C#N)c2ccccc21 | 25.1µM* | -1.0% | -2.6% | ?
CCOC(=O)CCN1C(=O)[C@H]2[C@H]3[C@H](O)[C@H](O)C/C(=N/NC(=O)OCc4ccc(OC)cc4)[C@H]3CC[C@@H]2C1=O | -4.4%[11.4 µM] | -0.7%[11.5 µM] | -3.5%[11.5 µM] | -0.7%[11.4 µM]
O=C(N[C@@H](c1ccccc1)[C@@H]1C[C@H]1C(=O)NCc1ccccc1)OCc1ccccc1 | 12.6µM* | -0.7% | 0.3% | ?
COC(=O)c1ccc(NS(=O)(=O)c2ccc3c(c2)oc(=O)n3C)cc1 | 1.26µM* | -0.3% | 0.9% | ?
COc1ccc(C2C(C(=O)N3CC(C)CC(C)C3)c3ccccc3C(=O)N2C)cc1 (stereo not given) | 15.8µM* | 0.5% | 0.0% | ?
COc1ccc(CNC(=O)NCc2ccc(OC)c(OC)c2)cc1OC | 2.2% | 2.0% | -0.2% | 5.5%
CCOC(=O)C1CCN(S(=O)(=O)c2cn(C)c(=O)n(C)c2=O)CC1 | 15.8µM* | -10.8% | -4.3% | ?
CCCCS/C(=C(/C#N)C(N)=O)c1cc2c([nH]1)CCCC2 | 5.01µM* | -1.6% | -1.2% | ?
CN(C)c1ccc(-c2nc(NCc3cccnc3)c3ccccc3n2)cc1 | -52.7% | -4.8% | -9.1% | ?
O=S(=O)(NC1CCCC1)c1cccc(S(=O)(=O)N2CCC(n3nnc4ccccc43)CC2)c1 | 7.0% | -0.3% | -1.7% | 7.2%
O=c1c2c3c(sc2ncn1/N=C/c1ccco1)CCCC3 | 14.3% | -4.2% | -5.2% | 4.0%
COc1ccc(C)cc1-n1nnnc1SCn1nnc2ccccc2c1=O | ? | -7.3% | 6.1% | ?
